Measured values taken from PubChem BioAssay AID588590 (National Center for Advancing Translational Sciences (NCATS), 2011).
Where “and” joins values, the source holds several entries; their conditions need not be identical. Identical values can stand only once. The campaign covered roughly 390,000 compounds. About 4,000 (1%) were called active. Roughly 7% stayed inconclusive and do not appear here. The call rests on the fitted dose curve; in most records, active means well fitted inhibition curve with a large enough effect; inconclusive means small, poorly fitted or top-dose-only effect, or another doubt; inactive means no such curve, though single readings can be large or run the other way. Shown is part of a subset that was picked to be rich in actives. Some structures have more than one record in an assay (separate samples or runs), and their calls can disagree.

Target: DNA polymerase iota (Homo sapiens) (UniProt Q9UNA4)
Assay: qHTS for Inhibitors of Polymerase Iota
Details: Pol iota fluorescent replication assay, 10 min; series mostly up to 115 µM; activity, negative = inhibition: at the top concentration
Procedure, shortened: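 Pol iota at 10 nM preincubated 15 min with compounds at room temperature; reaction started with fluorescent substrate, 50 nM final. Fluorescence read kinetically at 0 and 10 min; buffer-only wells as negative control.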
Potency means the concentration at half of the fitted maximal effect.

Chain of DNA polymerase iota (Homo sapiens) (Q9UNA4 whole entry, looked up): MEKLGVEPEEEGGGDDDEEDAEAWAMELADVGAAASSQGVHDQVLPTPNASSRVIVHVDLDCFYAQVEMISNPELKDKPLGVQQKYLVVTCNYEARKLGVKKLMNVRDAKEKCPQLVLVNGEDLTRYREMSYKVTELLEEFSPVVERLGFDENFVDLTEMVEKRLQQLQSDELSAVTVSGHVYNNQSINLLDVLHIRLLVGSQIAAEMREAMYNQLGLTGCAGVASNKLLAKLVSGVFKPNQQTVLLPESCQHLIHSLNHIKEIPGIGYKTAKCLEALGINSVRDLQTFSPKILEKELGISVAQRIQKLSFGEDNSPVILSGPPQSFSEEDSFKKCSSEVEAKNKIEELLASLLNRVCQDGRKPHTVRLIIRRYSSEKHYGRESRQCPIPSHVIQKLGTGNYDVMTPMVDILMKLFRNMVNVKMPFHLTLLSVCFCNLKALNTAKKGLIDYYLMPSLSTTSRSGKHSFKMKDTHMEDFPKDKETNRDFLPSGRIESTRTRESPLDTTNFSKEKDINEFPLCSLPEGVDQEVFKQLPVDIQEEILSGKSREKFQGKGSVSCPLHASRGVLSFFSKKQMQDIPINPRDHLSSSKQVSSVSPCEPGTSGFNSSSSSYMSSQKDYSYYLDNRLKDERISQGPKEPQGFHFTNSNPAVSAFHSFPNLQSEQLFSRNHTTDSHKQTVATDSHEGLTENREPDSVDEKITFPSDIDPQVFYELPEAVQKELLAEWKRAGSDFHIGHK

Structure (SMILES)	activity, negative = inhibition	Potency
Cc1cc(=O)n2[nH]c(-c3sccc3-n3c(C)ccc3C)cc2n1		20 µM (active)
O=C(COC(=O)c1cc(=O)[nH]c2ccccc12)Nc1nc(-c2cccc(Br)c2)cs1	150% (inactive)	
Fc1ccc(CN2CCc3nc(Nc4ccccc4)ncc3C2)cc1F	8.9% (inactive)	
Cc1cc(=O)oc2c(C)c(OCC(=O)NCCN3CCOCC3)ccc12	20.5% (inactive)	
CC(C)c1ccc(NC(=S)NNc2ccc(Cl)c(C(=O)O)c2)cc1		11.2 µM (active)
Cc1cccc(CCNC(=O)c2ccc3c(c2)nc2n3CCC(C)C2)c1 (centres undefined)	21.1% (inactive)	
CCOc1ccc(NC(=O)c2ccc(NC(=O)CN3C(=O)C(=O)N(CC(C)C)C3=O)cc2)cc1	21.4% (inactive)	
O=C1c2ccccc2-c2ncnc3c(N4CCOCC4)cc(N4CCOCC4)c1c23	12.6% (inactive)	
COC(=O)c1ccc(NC(=O)c2cnn(-c3ccc(Cl)cc3)c2C2CCN(C(=O)OC(C)(C)C)CC2)cc1		89.1 µM (active)
CC(=O)N1c2ccccc2N(Cc2ccc([N+](=O)[O-])cc2)C(=O)C1(C)C	18.7% (inactive)	
COc1c(O)cc2oc(-c3ccc(O)c(O)c3)cc(=O)c2c1O		7.94 µM (active)
COc1cc(OC)cc(C(=O)Nc2ccc3nc(Nc4cccc(C(F)(F)F)c4)cc(C)c3c2)c1	13.8% (inactive)	
O=C(Cc1ccccn1)c1ccc(O)cc1O	-3.24% (inactive)	
CC(=O)Nc1c2c(nn1-c1cccc(C)c1)CSC2		50.1 µM (active)
CCOc1ccccc1NC(=O)Cc1cccs1		44.7 µM (active)
Cc1ccc(C)c(N2CCN(Cc3nnc(-c4ccccc4)o3)CC2)c1	20.8% (inactive)	
Cc1cc(C)c2nc(N3CCC(C(=O)NCCN4CCOCC4)CC3)sc2c1	12.1% (inactive)	
CCc1cccc(-n2nnc(-c3nsc(NC(=O)c4ccc(C)cc4)n3)c2C)c1	10.3% (inactive)	
CCOC(=O)c1scc(-c2ccccc2)c1S(=O)(=O)Nc1ccccc1F	-22.6% (inactive)	
CCN(CC)CCNC(=O)CN1N=C(c2ccc(OC)cc2)CCC1=O	1.32% (inactive)	
O=c1c2c(-c3ccccc3)ccnc2[nH]n1-c1ccccc1		inactive and 89.1 µM (active)
CC(=O)c1ccc(S(=O)(=O)N2CCN(c3nc4c(C)c(C)ccc4cc3C#N)CC2)cc1	-12.5% (inactive)	
COc1ccc(OC)c(NC(=O)/C=C/c2ccc(C)o2)c1	-16% (inactive)	
CC(C)N(C(=O)CSc1nnc(NC2CC2)s1)c1ccccc1	50.4% (inactive)	
COc1ccccc1N1CCN(c2ncnc3onc(-c4cccc(Cl)c4)c23)CC1	27.2% (inactive)	

Structure (SMILES)	activity, negative = inhibition	Potency
CC(=O)Oc1cccc(N2C(=O)CC(Nc3ccc(N4CCOCC4)cc3)C2=O)c1 (centres undefined)		20 µM (active)
CCOc1ccccc1CNC(=O)c1ccc(-n2c(C)cc3c2CCC(C)C3)cc1 (centres undefined)	1.98% (inactive)	
COc1cccc(N2CC(NC(=O)/C=C\c3ccccc3)CC2=O)c1 (centres undefined)	-15.9% (inactive)	
COc1cccc(C(=O)Nc2ccc3oc(-c4ccc5ccccc5c4)nc3c2)c1	-20.5% (inactive)	
O=C(NCCS(=O)(=O)N1CCN(c2ccc(F)cc2)CC1)c1ccccc1Br	34.6% (inactive)	
Cc1ccc2onc(CC(=O)N3CCN(c4ccc(Cl)cc4)CC3)c2c1	9.13% (inactive)	
COc1ccc(NC(=O)c2ccco2)cc1NC(=O)COc1ccc(C)c(C)c1		70.8 µM (active)
O=C(CCSCc1ccccc1F)N1CCN(c2ccc(Cl)cc2)CC1	5.1% (inactive)	
COc1ccc(/C=C/C(=O)NC(=S)N2CCCC(C(N)=O)C2)cc1 (centres undefined)	-20.3% (inactive)	
COc1ccc(CN(C)C(=O)c2cc(-c3ccc(C)cc3C)nc3ccccc23)c(OC)c1OC	33.1% (inactive)	
CCOc1ccc(-c2cc3nc(C4CCN(C(=O)OC(C)(C)C)CC4)c(C(=O)Nc4cccc(CC)c4)cn3n2)cc1	31% (inactive)	
CCn1cc(C(=O)NCc2ccc(C)cc2)c(=O)c2cc(S(=O)(=O)N3CCc4ccccc4C3)ccc21	6.69% (inactive)	
COc1ccc(NC(=O)c2sc(N3CCOCC3)nc2-c2ccccc2)c(OC)c1	-0.489% (inactive)	
Cc1cccc(N(C(=O)Cc2cccs2)C(C(=O)NCc2ccco2)c2ccncc2)c1 (centres undefined)	3.72% (inactive)	
COc1ccccc1/C=C/C(=O)OCC(=O)NC1CCCCCC1	36.9% (inactive)	
COc1cc(OC)c(/C=C/c2ccnc3ccccc23)c(OC)c1	6.37% (inactive)	
COc1ccc(N2C(=O)CC(Nc3ccc(F)cc3)C2=O)c([N+](=O)[O-])c1 (centres undefined)	135% (inactive)	
O=S(=O)(NCc1ccccc1)c1ccc(S(=O)(=O)N2CCCC2)cc1	55.4% (inactive)	
O=C(Cn1cnc2ccccc2c1=O)NNC(=O)c1ccccc1F	85.9% (inactive)	
COC(=O)c1cnc(N2CCN(c3ccccc3OC)CC2)c2ccccc12	-17.2% (inactive)	
CC1(C)C=Cc2c(ccc(C(=O)/C=C/c3ccccc3)c2O)O1	-5.38% (inactive)	
COC(=O)c1ccc(C(NC(=O)OCc2ccccc2)/C(C)=C/[C@@H](C)C(=O)NCc2ccc(OC)c(OC)c2)cc1 (some centres undefined)	3.74% (inactive)	
COC(=O)/C=C\C(=O)Nc1cccc([N+](=O)[O-])c1	0.272% (inactive)	
COc1ccc(C(=O)Nc2cccc(C(=O)OCc3cc(=O)n4c5c(sc4n3)CCCC5)c2)cc1	3.6% (inactive)	
